Holding throughout (experiment): DAPPL (digital affinity profiling via proximity ligation, sequencing); 10 mM Tris-HCl pH 7.5, 50 mM NaCl, 1 mM DTT, 4% glycerol, room temperature, 30 min; GST-TFs on glutathione beads, 16-mer random dsDNA library, 0.1% formaldehyde crosslink after washing; high values mean tight binding
Conditions in all cases: protein: recombinant; tags: N-terminal GST; dsDNA, one strand shown

The target of assay [1] is T1, FLI1 (Homo sapiens, UniProt Q01543 1-452).
T1 sequence: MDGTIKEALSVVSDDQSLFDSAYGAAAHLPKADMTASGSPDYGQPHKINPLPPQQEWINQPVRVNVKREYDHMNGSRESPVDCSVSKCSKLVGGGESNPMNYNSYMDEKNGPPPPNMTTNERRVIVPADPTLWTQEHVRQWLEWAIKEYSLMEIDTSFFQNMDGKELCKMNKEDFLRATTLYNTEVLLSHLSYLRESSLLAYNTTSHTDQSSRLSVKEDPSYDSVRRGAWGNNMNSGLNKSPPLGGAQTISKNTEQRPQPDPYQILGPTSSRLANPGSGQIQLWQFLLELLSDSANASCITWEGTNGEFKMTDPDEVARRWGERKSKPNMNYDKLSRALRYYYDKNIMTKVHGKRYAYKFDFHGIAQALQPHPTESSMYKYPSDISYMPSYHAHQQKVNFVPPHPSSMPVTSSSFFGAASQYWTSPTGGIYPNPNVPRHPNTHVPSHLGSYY
A digest of the protocol:
(§1)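 Human transcription factors were made in yeast as GST fusions, captured on glutathione beads and barcoded with DNA. With a tag-only sample included, the pool was incubated with 200 nmole of a random double-stranded 16-mer DNA library in Tris/NaCl/DTT/glycerol buffer at room temperature for 30 min, then crosslinked with 0.1% formaldehyde after washing, ligated by proximity, amplified and sequenced. For binding signal, each hexamer's read frequency for a factor is divided by its frequency for the tag-only sample.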

The target in assay [2] is T2, GABPA (Homo sapiens, UniProt Q06546 1-454).
T2 sequence: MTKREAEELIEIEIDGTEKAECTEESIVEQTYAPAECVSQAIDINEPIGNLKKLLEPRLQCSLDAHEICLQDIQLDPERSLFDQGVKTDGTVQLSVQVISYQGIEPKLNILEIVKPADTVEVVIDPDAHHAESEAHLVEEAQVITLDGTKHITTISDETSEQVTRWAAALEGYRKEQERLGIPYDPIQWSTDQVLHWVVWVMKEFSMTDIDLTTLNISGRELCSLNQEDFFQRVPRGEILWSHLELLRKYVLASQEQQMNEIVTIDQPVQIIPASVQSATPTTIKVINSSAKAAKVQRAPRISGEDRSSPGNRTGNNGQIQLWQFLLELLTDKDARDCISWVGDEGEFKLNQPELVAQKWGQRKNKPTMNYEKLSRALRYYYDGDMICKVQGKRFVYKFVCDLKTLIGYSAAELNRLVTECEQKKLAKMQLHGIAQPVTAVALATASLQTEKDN
In outline:
as §1

Assay [3] concerns the target T3, ERG (Homo sapiens, UniProt P11308 1-479).
T3 sequence: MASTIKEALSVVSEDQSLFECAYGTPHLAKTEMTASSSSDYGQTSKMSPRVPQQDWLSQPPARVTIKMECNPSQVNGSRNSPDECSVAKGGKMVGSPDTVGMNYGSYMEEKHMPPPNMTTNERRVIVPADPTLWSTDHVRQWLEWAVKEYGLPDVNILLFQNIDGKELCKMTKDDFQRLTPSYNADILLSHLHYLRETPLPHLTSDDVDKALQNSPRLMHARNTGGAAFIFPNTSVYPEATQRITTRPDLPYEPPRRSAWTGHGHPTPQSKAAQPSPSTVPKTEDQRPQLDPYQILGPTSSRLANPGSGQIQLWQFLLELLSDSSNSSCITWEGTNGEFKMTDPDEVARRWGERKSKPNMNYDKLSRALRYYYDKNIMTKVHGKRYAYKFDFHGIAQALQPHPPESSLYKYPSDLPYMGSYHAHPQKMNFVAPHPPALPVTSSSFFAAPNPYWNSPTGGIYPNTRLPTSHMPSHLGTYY
A digest of the protocol:
as §1

Assay [4] addresses ELF1 (Homo sapiens, UniProt P32519 1-619). A digest of the protocol:
as §1

Assay [5] deals with SPIB (Homo sapiens, UniProt Q01892 1-262). A digest of the protocol:
as §1

In assay [6] the target is T4, ELK3 (Homo sapiens, UniProt P41970 1-407).
T4 sequence: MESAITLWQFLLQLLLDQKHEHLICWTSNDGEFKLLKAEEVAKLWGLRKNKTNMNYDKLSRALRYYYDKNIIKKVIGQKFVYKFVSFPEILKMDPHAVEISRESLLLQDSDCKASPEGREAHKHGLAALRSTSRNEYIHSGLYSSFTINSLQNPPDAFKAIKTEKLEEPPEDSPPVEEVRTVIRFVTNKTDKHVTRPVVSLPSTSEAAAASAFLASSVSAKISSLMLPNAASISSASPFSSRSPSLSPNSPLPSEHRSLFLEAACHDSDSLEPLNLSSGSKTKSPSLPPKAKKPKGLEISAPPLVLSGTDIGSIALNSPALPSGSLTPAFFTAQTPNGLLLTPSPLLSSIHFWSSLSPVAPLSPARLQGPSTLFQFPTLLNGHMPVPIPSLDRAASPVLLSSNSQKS
In outline: as §1

The target of assay [7] is T5, ETV2 (Homo sapiens, UniProt O00321 1-342).
T5 sequence: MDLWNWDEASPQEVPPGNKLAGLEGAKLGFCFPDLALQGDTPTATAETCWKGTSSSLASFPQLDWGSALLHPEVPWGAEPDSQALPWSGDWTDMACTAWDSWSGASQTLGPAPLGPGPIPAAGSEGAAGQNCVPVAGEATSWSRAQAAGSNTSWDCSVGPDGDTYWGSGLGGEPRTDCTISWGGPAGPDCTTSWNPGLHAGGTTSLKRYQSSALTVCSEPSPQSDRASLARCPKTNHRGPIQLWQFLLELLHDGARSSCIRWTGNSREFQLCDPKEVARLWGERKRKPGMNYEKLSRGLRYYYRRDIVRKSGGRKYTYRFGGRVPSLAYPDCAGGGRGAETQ
In outline:
as §1

Assay [8] concerns the target T6, ELF3 (Homo sapiens, UniProt P78545 1-371).
T6 sequence: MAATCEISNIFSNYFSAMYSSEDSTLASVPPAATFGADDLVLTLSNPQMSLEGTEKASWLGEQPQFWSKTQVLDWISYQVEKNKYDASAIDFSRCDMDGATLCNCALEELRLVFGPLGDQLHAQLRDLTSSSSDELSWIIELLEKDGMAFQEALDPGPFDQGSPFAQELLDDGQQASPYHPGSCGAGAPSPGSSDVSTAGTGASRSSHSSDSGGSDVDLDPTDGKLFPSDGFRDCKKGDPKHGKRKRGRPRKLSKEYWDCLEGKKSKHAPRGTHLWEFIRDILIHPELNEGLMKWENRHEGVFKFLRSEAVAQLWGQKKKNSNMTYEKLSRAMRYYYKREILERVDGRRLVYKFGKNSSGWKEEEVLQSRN
In outline:
as §1

Assay [9] has as its target ETV1 (Homo sapiens, UniProt P50549 1-477). A digest of the protocol: as §1
Assay [10] deals with T7, ERF (Homo sapiens, UniProt P50548 1-548).
T7 sequence: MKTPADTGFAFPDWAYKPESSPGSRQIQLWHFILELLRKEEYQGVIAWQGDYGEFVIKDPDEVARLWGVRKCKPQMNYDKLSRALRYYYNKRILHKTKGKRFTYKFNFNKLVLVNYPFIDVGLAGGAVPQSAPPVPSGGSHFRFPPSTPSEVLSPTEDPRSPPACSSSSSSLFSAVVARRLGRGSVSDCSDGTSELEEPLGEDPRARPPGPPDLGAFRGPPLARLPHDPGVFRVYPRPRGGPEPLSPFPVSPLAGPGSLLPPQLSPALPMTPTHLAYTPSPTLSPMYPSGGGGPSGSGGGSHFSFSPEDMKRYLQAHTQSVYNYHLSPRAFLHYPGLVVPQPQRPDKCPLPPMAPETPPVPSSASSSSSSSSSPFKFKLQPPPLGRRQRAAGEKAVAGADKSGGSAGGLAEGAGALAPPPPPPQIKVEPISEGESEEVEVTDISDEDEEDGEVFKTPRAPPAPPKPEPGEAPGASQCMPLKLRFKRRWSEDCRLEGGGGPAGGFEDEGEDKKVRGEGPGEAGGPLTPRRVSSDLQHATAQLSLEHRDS
In outline:
as §1

Assay [11] deals with T8, ETV3L (Homo sapiens, UniProt Q6ZN32 1-361).
T8 sequence: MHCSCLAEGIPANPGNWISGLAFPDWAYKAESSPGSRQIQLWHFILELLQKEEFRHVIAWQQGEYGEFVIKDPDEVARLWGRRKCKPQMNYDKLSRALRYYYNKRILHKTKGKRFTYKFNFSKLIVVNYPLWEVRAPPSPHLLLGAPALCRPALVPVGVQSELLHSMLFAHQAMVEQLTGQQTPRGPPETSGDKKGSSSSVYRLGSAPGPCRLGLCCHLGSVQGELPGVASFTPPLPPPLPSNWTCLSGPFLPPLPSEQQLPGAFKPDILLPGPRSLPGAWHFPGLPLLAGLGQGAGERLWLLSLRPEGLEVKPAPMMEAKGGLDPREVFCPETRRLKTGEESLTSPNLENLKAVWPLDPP
A digest of the protocol: as §1

Assay [12] addresses T9, ETV3 (Homo sapiens, UniProt P41162-2 1-143).
T9 sequence: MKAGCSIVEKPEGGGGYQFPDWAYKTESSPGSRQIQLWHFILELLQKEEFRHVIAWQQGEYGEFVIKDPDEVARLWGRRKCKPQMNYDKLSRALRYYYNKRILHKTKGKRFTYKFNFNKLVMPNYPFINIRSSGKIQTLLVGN
A digest of the protocol: as §1

Assay [13] concerns the target ETV6 (Homo sapiens, UniProt P41212 1-452). A digest of the protocol:
as §1

ETV6, sequence (P41212 whole entry): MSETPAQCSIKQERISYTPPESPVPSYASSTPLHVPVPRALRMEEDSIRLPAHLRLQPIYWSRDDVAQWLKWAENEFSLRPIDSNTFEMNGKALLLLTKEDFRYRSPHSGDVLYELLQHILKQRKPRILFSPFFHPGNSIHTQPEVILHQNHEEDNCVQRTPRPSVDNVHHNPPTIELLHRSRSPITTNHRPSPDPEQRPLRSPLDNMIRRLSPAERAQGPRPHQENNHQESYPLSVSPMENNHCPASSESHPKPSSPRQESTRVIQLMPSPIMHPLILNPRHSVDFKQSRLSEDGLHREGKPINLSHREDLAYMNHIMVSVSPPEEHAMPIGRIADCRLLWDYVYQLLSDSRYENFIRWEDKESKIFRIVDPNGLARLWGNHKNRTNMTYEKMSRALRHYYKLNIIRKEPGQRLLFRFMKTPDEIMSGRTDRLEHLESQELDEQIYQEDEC
ETV1, sequence (P50549 whole entry): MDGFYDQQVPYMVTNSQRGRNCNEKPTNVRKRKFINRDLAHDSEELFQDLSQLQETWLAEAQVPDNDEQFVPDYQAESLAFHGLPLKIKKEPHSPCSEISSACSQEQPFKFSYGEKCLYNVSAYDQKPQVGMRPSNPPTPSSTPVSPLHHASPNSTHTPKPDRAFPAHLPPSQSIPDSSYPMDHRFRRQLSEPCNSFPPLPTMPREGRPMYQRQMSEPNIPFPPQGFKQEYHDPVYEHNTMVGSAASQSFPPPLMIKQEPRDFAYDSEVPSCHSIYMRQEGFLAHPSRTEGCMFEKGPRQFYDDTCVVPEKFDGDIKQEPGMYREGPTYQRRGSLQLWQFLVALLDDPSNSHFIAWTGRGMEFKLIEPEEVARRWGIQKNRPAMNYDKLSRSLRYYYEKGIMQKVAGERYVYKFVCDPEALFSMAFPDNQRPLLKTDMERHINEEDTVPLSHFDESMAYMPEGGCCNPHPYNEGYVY
SPIB, sequence (Q01892 whole entry): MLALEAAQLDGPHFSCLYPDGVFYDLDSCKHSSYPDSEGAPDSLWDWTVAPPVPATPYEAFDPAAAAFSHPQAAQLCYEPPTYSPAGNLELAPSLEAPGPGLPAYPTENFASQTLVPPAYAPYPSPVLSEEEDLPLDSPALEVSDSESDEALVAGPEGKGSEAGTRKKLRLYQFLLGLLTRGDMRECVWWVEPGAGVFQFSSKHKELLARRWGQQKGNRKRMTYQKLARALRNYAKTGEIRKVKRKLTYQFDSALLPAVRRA
ELF1, sequence (P32519 whole entry): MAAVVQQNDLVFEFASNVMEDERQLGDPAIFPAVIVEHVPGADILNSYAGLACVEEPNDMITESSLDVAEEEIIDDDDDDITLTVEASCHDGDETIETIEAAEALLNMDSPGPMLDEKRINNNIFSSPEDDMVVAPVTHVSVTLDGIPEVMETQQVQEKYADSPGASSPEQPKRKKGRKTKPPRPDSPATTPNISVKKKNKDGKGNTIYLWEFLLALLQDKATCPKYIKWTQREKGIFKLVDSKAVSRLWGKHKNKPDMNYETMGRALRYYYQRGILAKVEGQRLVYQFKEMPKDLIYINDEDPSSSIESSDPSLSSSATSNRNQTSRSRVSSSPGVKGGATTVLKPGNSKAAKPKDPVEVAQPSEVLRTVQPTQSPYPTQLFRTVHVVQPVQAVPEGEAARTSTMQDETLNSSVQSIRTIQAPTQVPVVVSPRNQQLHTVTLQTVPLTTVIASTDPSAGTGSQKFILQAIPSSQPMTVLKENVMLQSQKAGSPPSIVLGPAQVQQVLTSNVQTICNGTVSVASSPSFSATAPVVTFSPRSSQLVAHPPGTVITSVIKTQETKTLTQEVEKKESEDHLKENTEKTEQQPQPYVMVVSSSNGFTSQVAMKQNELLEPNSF

Turning to TCTGGA, the binding signal in assay [1] is 1.02 fold enrichment (6-mer frequency, TF over GST control); in [2], 1.05 fold enrichment (6-mer frequency, TF over GST control); in [3], 1.04 fold enrichment (6-mer frequency, TF over GST control); in [4], 1.01 fold enrichment (6-mer frequency, TF over GST control); in assay [5] it was 1.01 fold enrichment (6-mer frequency, TF over GST control); in assay [6], 1.2 fold enrichment (6-mer frequency, TF over GST control). Also, the binding signal in assay [7] was 1.15 fold enrichment (6-mer frequency, TF over GST control); in assay [8], 1.06 fold enrichment (6-mer frequency, TF over GST control); in [9], 1.2 fold enrichment (6-mer frequency, TF over GST control); in assay [10], 1.06 fold enrichment (6-mer frequency, TF over GST control); in [11], 1.1 fold enrichment (6-mer frequency, TF over GST control); in [12], 1.05 fold enrichment (6-mer frequency, TF over GST control). Further, in assay [13], the binding signal is 1.07 fold enrichment (6-mer frequency, TF over GST control).

The values above are taken from publication PMC7862700, “An all-to-all approach to the identification of sequence-specific readers for epigenetic DNA modifications on cytosine”.
